Source: PubChem (National Center for Advancing Translational Sciences (NCATS))
ATXN2 expr inh: ATXN2 expression inhibition. Potency, µM (top dose mostly 57 µM), without a hit: at the top dose activity change, negative = inhibition, actives largely listed as inhibitors. 360,000 tested, 0.72% active. AID 1745845. HEK-293 ATXN2-luciferase reporter, luminescence, 24 h; further: potency means the concentration at half of the fitted maximal effect; on the % scale 0 is the no-effect control and ±100 the full control effect; nearly all actives have a fitted effect of over 55% in size
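qHTS (up to 57 uM final) was run with 24 h compound exposure of reporter cells at 37 °C. Each well was multiplexed: SteadyGlo luminescence measured ATXN2-luciferase expression after a fluorogenic Gly-Phe-AFC viability readout (25 uM final).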
S2 tox: cell viability loss in ATXN counter-screen; S2 cells (HEK-293 line with an ATXN2-luciferase reporter) viability, CellTiter-Fluor protease fluorescence, 24 h; AID 651635; Potency, µM (titrated, usually from 56.7 µM), most hits filed as cytotoxic; 400,000 tested, 0.49% active; further: potency means the concentration at half of the fitted maximal effect; nearly all actives have a fitted effect of over 40% in size
TGFb SMAD3 inh: TGF-b pathway inhibition. HepG2 CAGA-GFP TGF-b/SMAD3 reporter, GFP fluorescence, 18 h; TGF-beta stimulated, 500 pg/mL final. Potency, µM (doses to about 46.1 µM), inactives show top-dose activity, negative = inhibition, usual class: inhibitors. 410,000 tested, 1.2% active. AID 588855; further: potency means the concentration at half of the fitted maximal effect; on the % scale 0 is the no-effect control and ±100 the full control effect; nearly all actives have a fitted effect of over 65% in size
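First, reporter cells (HEPG2 CAGA-GFP) rested 2 h at 37 degrees C. Next, compounds were pinned in and TGF-beta added to 500 pg/mL final. After 18 h, GFP was imaged per cell and summed per well.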
D3 antag: antagonists of human D3 dopamine receptor | P35462 | max response, negative = inhibition, % | 360,000 tested, 2.5% active | AID 652054 | D3R cells, DiscoveRx beta-arrestin luminescence, antagonist mode; hits give low values; in the data active means max response below about -50%; inconclusive means no clear call, values can overlap the other calls; further: on the % scale 0 is the no-effect control and ±100 the full control effect
Target sequence (P35462 whole entry, looked up): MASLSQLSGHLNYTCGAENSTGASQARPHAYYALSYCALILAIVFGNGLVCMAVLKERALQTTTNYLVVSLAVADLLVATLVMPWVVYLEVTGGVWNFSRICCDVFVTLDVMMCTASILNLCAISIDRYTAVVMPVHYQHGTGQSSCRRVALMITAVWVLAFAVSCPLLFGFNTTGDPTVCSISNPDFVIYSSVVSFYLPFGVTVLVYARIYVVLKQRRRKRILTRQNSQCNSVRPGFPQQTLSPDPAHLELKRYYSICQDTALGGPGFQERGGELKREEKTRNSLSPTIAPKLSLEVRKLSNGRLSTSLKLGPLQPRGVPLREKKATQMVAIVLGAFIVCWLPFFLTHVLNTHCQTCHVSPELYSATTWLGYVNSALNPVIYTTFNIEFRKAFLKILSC
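Cells plated overnight at 1500 cells/well, then exposed to library compounds with dopamine controls for 90 minutes at 37 degrees C. DiscoveRx reagent added for 30–60 minutes at room temperature; luminescence read, quantitative HTS format.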
D3 ag: agonists of human D3 dopamine receptor | P35462 | D3R DiscoveRx beta-arrestin cells, luminescence, 90 min | max activation, % | 410,000 tested, 0.58% active | AID 652048; in the data active means max activation above about 30%; further: 0% is about no effect
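Agonist-mode cell screen: cells plated at 1500/well and incubated overnight at 37 °C, then exposed to library compounds for 90 min at 37 °C. Detection reagent was added for 30–60 min at room temperature, and luminescence was read.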
HepG2 viability: counter-screen for TGF-b inhibitors: cytotoxicity in HepG2 cells; AID 588856; Potency, µM (doses to about 46.1 µM), without a hit: at the top dose activity change, negative = cytotoxicity, hits mostly cytotoxic; 410,000 tested, 0.76% active; HepG2 CAGA-GFP viability, ATP luminescence, 18 h; further: potency means the concentration at half of the fitted maximal effect
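HepG2 CAGA-GFP cells (1000/well, DMEM with 1% FBS) received compound, then TGF-beta at 500 pg/mL final, and were incubated 18 hours at 37 degrees C. Viability was read by CellTiter-Glo luminescence. Media-only wells were set as complete cell-killing and DMSO as no toxicity.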
* marks the source's active call; other numbers are inactive results; i = inactive; ? = inconclusive; nt = no result given; ! = repeats disagree; [ ] = another dose, or the depositor's remark. This is a sample that favours compounds with a hit; in the whole collection about 4.7% have one here. Unless noted, the call rests on the fitted dose curve; in most records, active means well fitted curve in the direction sought with a large enough effect; inconclusive means small, poorly fitted or top-dose-only effect, or another doubt; inactive means no such curve, though single readings can be large; an effect the other way counts as inactive or inconclusive.

SMILES | ATXN2 expr inh | S2 tox | TGFb SMAD3 inh | D3 antag | D3 ag | HepG2 viability
COc1cccc(CN2CCCC(c3nc(C)ncc3-c3ccc(F)cc3)C2)c1OC (configuration not stated) | nt | i | nt | nt | nt | nt
CCCCCCCCCCCCCCCCOC(=O)N1CCN(/[N+]([O-])=N/Oc2ccc([N+](=O)[O-])cc2[N+](C)=O)CC1 | nt | nt | -3% | nt | nt | 2%
COc1ccccc1N1CCN(C(=O)CN2C(=O)COc3ccc(S(=O)(=O)N4CCC(C)CC4)cc32)CC1 | 6% | i | 6% | nt | 2 | -8%
CNc1ncnc2c1ncn2[C@H]1CN(CCOC)C[C@@H](CO)O1 | 18% | i | -13% | -56* | 5 | -10%
COc1ccc(-c2ccc(CNCCCSc3nnnn3C)o2)cc1Cl | -23% | i | -7% | nt | -24 | -35%
COc1cccc(/C=N/NC(=O)c2nc(-c3ccccc3)cc(-c3ccccc3)n2)c1O | 10µM* | i | -21% | 9 | 7 | -31%
COc1ccc(-c2n[nH]c(C)c2-c2cnn(-c3ccccc3)c2)c(O)c1 | -4% | i | 13µM* | 7 | 1 | -48%
NC(=O)c1c(-c2cccs2)csc1N | 13% | i | ? | -54* | 4 | -23%
Cc1cc(-c2ccccc2)nc2[nH]n(-c3ccccc3)c(=O)c12 | nt | nt | 0% | -68* | -7 | 3%
COc1ccc(NC(=O)Cn2c(=O)n(-c3ccc(C)c(C)c3)c(=O)c3c(C)c(C)sc32)cc1 | 4% | ? | 2% | nt | -3 | 4%
COc1ccc(NC(=O)c2nn(C)c3c2CSc2ccc(C)cc2-3)cc1OC | -34% | i | -27% | nt | 4 | 11µM*
O=C(NCc1ccc(-c2csnn2)cc1)c1cccs1 | 26% | i | 4% | -51* | -7 | 3%
COc1ccc(Nc2nc(N)c(C(=O)c3ccc(OC)cc3)s2)cc1 | ? | ? | 13µM* | -24 | -7 | -153%
Cc1cc(-c2ccc(S(=O)(=O)Nc3ccccc3C)cc2)on1 | nt | nt | ? | nt | 3 | -26%
CC(=O)[C@@]1(O)CC[C@H]2[C@@H]3C=C(Cl)C4=CC(=O)CC[C@]4(C)[C@H]3CC[C@@]21C | nt | i | nt | nt | -15 | nt
O=C(Nc1ccc(Cl)c(C(F)(F)F)c1)C1Cc2c(-c3ccc4c(c3)OCO4)ccnc2O1 (configuration not stated) | ? | i | 11µM* | -10 | -6 | -31%
C[C@H]1CN([C@@H](C)CO)S(=O)(=O)c2ccc(Br)cc2O[C@H]1CN(C)Cc1ccccc1F | ? | ? | 16µM* | -12 | -6 | -60%
COc1ccc(Nc2oc(COc3ccc(Cl)cc3)nc2C#N)cc1 | 14µM* | ? | -26% | -10 | 0 | -20%
CCOC(=O)C1(CCOc2ccccc2)CCN(Cc2cccc3c2OCO3)CC1 | -28% | i | ? | -60* | -41 | -34%
CCc1ccc(CNC(=O)c2cnc3c(C)cccn3c2=O)cc1 | -5% | i | 8% | nt | 4 | -8%
Cn1c(=O)c2c(nc(NCc3ccco3)n2C/C=C/c2ccccc2)n(C)c1=O | ? | ? | 4µM* | 42 | 20 | -32%
O=C1c2[nH]nc(-c3ccccc3O)c2C(c2cccc(Cl)c2)N1Cc1ccco1 (configuration not stated) | -11% | ? | ? | -9 | 13 | 11µM*
C[C@@H]1CCC[C@H](C)N1 | 0% | i | nt | nt | 1 | nt
COc1ccc(CNc2ncc(-c3ccc(F)cc3)n2C)c2ccccc12 | 2µM* | i | ? | ? | -11 | -43%
CCSc1ccc2c(c1)N(CCCN1CCN(C)CC1)c1ccccc1S2 | 1% | i | ? | -87* | -84 | -84%
SMILES | ATXN2 expr inh | S2 tox | TGFb SMAD3 inh | D3 antag | D3 ag | HepG2 viability
CC(=O)Nc1c(C(=O)NCc2ccccc2)nnn1Cc1ccccc1 | 7% | i | 7% | -56* | 2 | 1%
C/C(=N/NC(=O)CN(c1ccccc1)S(=O)(=O)c1ccccc1)c1ccccc1O | nt | ? | 7.1µM* | -52* | -21 | 5.6µM*
CC(C)c1ccc2c(c1)-c1ccccc1S(=O)(=O)N2CC(=O)N1CCCCC1 | 29% | ? | -20% | nt | -9 | 2%
Nc1c(Cl)cc(-c2[nH]c3cc(C(=O)NCCO)ccc3c(=O)c2O)cc1Cl | 4% | nt | ? | 32 | 35* | -8%
COCCCNC(=O)C1CCN(C(=O)c2cc3sccc3n2Cc2ccc(F)cc2)CC1 | 6% | i | 1% | 4 | 7 | -19%
CCC(C)c1ccc(OCC(=O)Nc2cccc(-c3nc4ncccc4o3)c2)cc1 (configuration not stated) | ? | ? | ? | nt | -15 | -24%
Oc1c(Br)cc(Cl)cc1C=Nc1ccccc1Br | -22% | i | -9% | -73* | -20 | 1%
COC(=O)Cn1c(CCS(=O)(=O)c2ccc(C)cc2)nc2ccccc21 | 7% | i | ? | -101* | 0 | -29%
COc1ccc(NC(=O)CCS(=O)(=O)c2nc(-c3ccc4c(c3)OCO4)cc(C(F)(F)F)n2)cc1 | nt | nt | ? | nt | -30 | 11µM*
Cc1ccc2nc(SCC(=O)NCC3Cc4cc(-c5ncccc5C)ccc4O3)[nH]c2c1 (configuration not stated) | nt | i | nt | nt | nt | nt
CCC(CO)Oc1cc(NCc2cccc(O)c2)c2ncn(C(C)C)c2c1 (configuration not stated) | ? | i | -2% | 84 | 7 | 4%
COc1ccc(C(=O)NC(=S)Nc2ccc(CN3CCOCC3)cc2)cc1Br | nt | ? | 11µM* | 3 | -1 | -54%
C#CCOCCOCCOCCNc1nc(N2CCN(C(=O)CCCCCCCCCCNC(=O)[C@H]([C@@H](C)CC)n3cc(CCCCCN)nn3)CC2)nc(N2CCN(C(=O)CCCCCCCCCCNC(=O)[C@H](CCCCN)n3cc(CCCC(=O)O)nn3)CC2)n1 | ? | ? | 7.1µM* | -4 | 42* | -68%
CC(/C=N/Nc1nnc(C)c(=O)[nH]1)=C\c1ccccc1 | 31% | i | 5% | -23 | -5 | 2%
COc1cc(/C=N/NC(=O)CCn2c3ccccc3c3ccccc32)cc(OC)c1OC | -1% | i | -1% | 71 | 42* | -15%
Cc1cc(C)c(NS(=O)(=O)c2ccc(-c3cnc(C4CC4)o3)cc2)c(C)c1 | -31% | ? | 1.4µM* | nt | -18 | -67%
COc1cc(C(=O)Nc2cccc(-c3nc4cc(C)cc(C)c4o3)c2)cc(OC)c1OC | -1% | i | -20% | 41 | 52* | 17%
CN(C)CCOCCOc1ccc(Cl)cc1Br | -8%[11.3 µM] | i | 0% | -76* | -19 | -14%
O=C(/C=C/c1ccco1)Nc1sc2c(c1C(=O)O)CCC2 | 34% | i | 8% | -26 | -14 | -17%
CC(=O)N1CCCc2cc(S(=O)(=O)NCc3ccc(N(C)C)cc3)ccc21 | -14% | ? | ? | nt | 3 | -25%
C/C(=N\NC(=O)c1cc(C2CC2)nc2ccccc12)c1ccc(O)cc1O | 2.5µM* | ? | ? | 19 | 5 | -17%
